High-throughput results (PubChem)
Sampled rows, rich in hits. Any-hit rate of the full collection: about 2.8%.
D3 antag: qHTS of D3 Dopamine Receptor Antagonist: qHTS; AID 652054, 2013; D(3) dopamine receptor (Homo sapiens), P35462; max response, negative = inhibition, %; 2.5% of 360,000 active; D3R cells, DiscoveRx beta-arrestin luminescence, antagonist mode; hits give low values; in the data active means max response below about -50%; inconclusive means no clear call, values can overlap the other calls
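Cells plated overnight at 1500 cells/well, then exposed to library compounds with dopamine controls for 90 minutes at 37 degrees C. DiscoveRx reagent added for 30–60 minutes at room temperature; luminescence read, quantitative HTS format.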
B2AR arrestin: qHTS assay of beta-arrestin-biased ligands of beta2-adrenergic receptor; beta-arrestin recruitment to beta2AR, cell-based reporter; 0.02% of 330,000 active; AID 492947, 2010; Beta-2 adrenergic receptor (Homo sapiens), P07550; Potency, µM (highest dose often 46.1 µM), usual class: activators; active means well fitted activation curve with a large enough effect; inconclusive means small, poorly fitted or top-dose-only effect; further: nearly all actives have a fitted effect of over 65% in size
Target sequence (P07550 whole entry, looked up): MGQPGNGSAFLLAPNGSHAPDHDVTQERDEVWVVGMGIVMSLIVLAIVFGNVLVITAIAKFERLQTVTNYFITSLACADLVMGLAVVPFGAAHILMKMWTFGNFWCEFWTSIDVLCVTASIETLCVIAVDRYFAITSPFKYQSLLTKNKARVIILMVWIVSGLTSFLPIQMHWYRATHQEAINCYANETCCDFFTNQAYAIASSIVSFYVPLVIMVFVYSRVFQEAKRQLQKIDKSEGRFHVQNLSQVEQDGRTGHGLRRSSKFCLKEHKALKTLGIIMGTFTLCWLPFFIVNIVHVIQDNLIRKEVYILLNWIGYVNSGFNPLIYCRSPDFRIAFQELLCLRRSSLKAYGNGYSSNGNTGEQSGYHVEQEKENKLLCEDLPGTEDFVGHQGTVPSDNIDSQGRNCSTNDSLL
DRD3 agonist: qHTS of D3 Dopamine Receptor Agonist: qHTS | D(3) dopamine receptor (Homo sapiens), P35462 | D3R DiscoveRx beta-arrestin cells, luminescence, 90 min | max activation, % | 0.58% of 410,000 active | AID 652048, 2013; in the data active means max activation above about 30%
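Agonist mode: compounds and dopamine controls were applied to plated cells for 90 min at 37 degrees C after an overnight attachment at 1500 cells/well. Luminescent read-out followed 30 - 60 minutes at room temperature with DiscoveRx detection reagent.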
Giardia killer: Small Molecules that selectively kill Giardia lamblia: qHTS | Giardia lamblia trophozoite viability | activity change, % at 7.66 µM, hits read low | 0.15% of 340,000 active; in the data active means activity change below about -80%; inconclusive means between about -30% and that limit;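 further: parasites exposed to compound for two days anaerobically before the ATP read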
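Giardia lamblia trophozoites (100 cells/well) were incubated with compounds for 48 h at 37 deg C under anaerobic conditions. Viability was read as ATP content by one-step luminescence after 15-30 min at room temperature.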
Each line names hits and unclear results; the compound was inactive in the other large screens; ! = not confirmed by another sample.

COc1ccc(C2C(C#N)=C3NC(=O)c4c(sc5c4CCCCC5)N3C3=C2C(=O)CC(C)(C)C3)cc1 (stereo unspecified)	D3 antag -87
COc1ccc(C(=O)N2CC(=O)Nc3ccc(C)cc3C2c2ccc(F)cc2)c(OC)c1 (stereo unspecified)	none (no result: D3 antag, B2AR arrestin, Giardia killer)
CCOc1ccc(NS(=O)(=O)c2ccc(-c3cc(C)no3)s2)cc1	none (no result: D3 antag, B2AR arrestin, Giardia killer)
CC1CCC(N2CCN(S(=O)(=O)Cc3ccccc3)CC2)CC1 (stereo unspecified)	none
Cc1ccc(-c2nc3cccc(C)n3c2Nc2ccc(F)cc2)o1	none (no result: D3 antag, B2AR arrestin, DRD3 agonist)
C[C@H]1O[C@H](O[C@H]2[C@H](O)[C@@H](O)[C@@H](O[C@H]3[C@H](O)[C@@H](O)[C@H](O)O[C@@H]3CO)O[C@@H]2CO)[C@H](O)[C@@H](O)[C@@H]1N[C@H]1C=C(CO)[C@@H](O)[C@H](O)[C@H]1O	none (no result: D3 antag, B2AR arrestin, Giardia killer)
COCCCNCCCCOc1ccc(Br)cc1C	D3 antag -97
Cc1ccc(-c2csc3nc4cc(C(N)=O)ccc4c(=O)n23)cc1	D3 antag -61
Cc1onc(-c2ccccc2)c1C(=O)Nc1nc(-c2ccccc2)cs1	D3 antag -56
CCCc1nn2c(=O)cc(COC(=O)c3ccccc3NC(=O)c3cccs3)nc2s1	none (no result: D3 antag, B2AR arrestin, Giardia killer)
O=C(Nc1nc(-c2ccccc2)cs1)C1CCCO1 (stereo unspecified)	D3 antag -91
Cn1c(SCC(=O)N/N=C/C=C/c2ccco2)nc2ccccc21	B2AR arrestin 18.4µM
NC(C(=O)O)c1nn[nH]n1 (stereo unspecified)	none (no result: D3 antag, B2AR arrestin, DRD3 agonist)
Cc1cccc(Cn2cc(C(=O)Nc3ccc(F)c(C(F)(F)F)c3)ccc2=O)c1	none (no result: D3 antag, B2AR arrestin, Giardia killer)
O=C(c1ccc2c(c1)N(Cc1ccccc1F)C(=O)c1ccccc1S2(=O)=O)N1CCCCCC1	none (no result: D3 antag, B2AR arrestin, Giardia killer)
CC(C)(C=O)C1=CC(=O)c2ccccc2C1=O	D3 antag -111
Cc1nc2ccn(Cc3ccco3)c(=O)c2cc1C(=O)NCc1ccccc1F	none (no result: D3 antag, B2AR arrestin, Giardia killer)
CCOc1ccccc1-c1nc(-c2cc3ccccc3nc2OC)no1	DRD3 agonist 34.2
COc1ccc(OC)c(CNC(=O)c2ccc(NC(=O)c3nsc4ccccc34)cc2)c1	none (no result: D3 antag, B2AR arrestin, Giardia killer)
CCCCn1c(=O)n(-c2ccc(Br)cc2F)c(=O)c2c3c(sc21)CN(C(C)=O)CC3	none (no result: D3 antag, B2AR arrestin, Giardia killer)
CCOC(=O)c1ccccc1NC(=O)N1CCOc2ccc(Cl)cc21	none (no result: D3 antag, B2AR arrestin, Giardia killer)
CC1CC=CC2C1C(=O)N(Cc1ccccc1)C2c1ccc(/C=C/c2ccccc2)cc1F (stereo unspecified)	none (no result: D3 antag, B2AR arrestin, DRD3 agonist)
O=C(CCCN1CCN(c2ccc(F)cc2)CC1)NC1c2ccccc2CSc2ccccc21 (stereo unspecified)	none (no result: D3 antag, B2AR arrestin, Giardia killer)
CCc1ccc(CN(Cc2cn[nH]c2-c2ccc(OC)cc2)C(=O)Nc2ccc(Br)cc2)cc1	none (no result: D3 antag, B2AR arrestin, Giardia killer)
CCOc1ccccc1N1CCN(Cc2cccc(OC)c2OC)CC1	D3 antag -89
COc1ccc(CCN2C(=O)c3oc4cc(C)cc(C)c4c(=O)c3C2c2ccc(F)cc2)cc1OC (stereo unspecified)	none (no result: D3 antag, B2AR arrestin, Giardia killer)
O=C(O)c1cc(=O)cc(C(=O)O)[nH]1	D3 antag -82
CN(C)c1ccc(CNS(=O)(=O)c2ccc(-c3cc(C(F)(F)F)on3)s2)cc1	none (no result: D3 antag, B2AR arrestin, Giardia killer)
COC1=CC(=O)c2nc(Cl)ccc2C1=O	D3 antag -75 (no result: B2AR arrestin, Giardia killer)
CC(C)Oc1cccc(C(=O)C2CCCN(Cc3cnc(N4CCCC4)s3)C2)c1 (stereo unspecified)	D3 antag -82.7
O=c1cc(CN2CCN(C/C=C/c3ccccc3)CC2)c2cc(O)ccc2o1	D3 antag -62
Cc1ccc(-c2nnc(SCc3ccccc3C#N)o2)cc1	none (no result: D3 antag, B2AR arrestin, Giardia killer)
CCOC(=O)C(C(=O)OCC)c1cc(Br)c2noc3c2c1C(=O)c1ccccc1-3	D3 antag -102
CO[C@H]1C=CO[C@@]2(C)Oc3c(C)c(O)c4c(O)c(c(/C=N/N5CCN(C6CCCC6)CC5)c(O)c4c3C2=O)NC(=O)/C(C)=C\C=C[C@H](C)[C@H](O)[C@@H](C)[C@@H](O)[C@@H](C)[C@H](OC(C)=O)[C@@H]1C	none (no result: D3 antag, B2AR arrestin, Giardia killer)
COc1ccc(-n2ncc3c(N4CCC(C(N)=O)CC4)ncnc32)cc1	none
CCCCCc1cc(=O)oc2c(C(CCN3CCN(c4ccccc4)CC3)c3ccc(N(C)C)cc3)c(OC)cc(OC)c12 (stereo unspecified)	D3 antag -51.7
COc1ccc(-c2nc3cc(C(C)C)ccc3o2)cc1NC(=O)COc1ccc(C)cc1C	none (no result: D3 antag, B2AR arrestin, Giardia killer)
O=C(N/N=C/c1cccc2cccnc12)c1ccccc1O	D3 antag -53
O=C(NCCCCNCCCNC(=O)c1ccccc1)c1ccccc1	D3 antag -51
O=C(NNC1=NCCC1)c1cccc(Br)c1	D3 antag -58
Cc1ccc(OCCCN2C(=O)C(=O)c3cc(C)ccc32)cc1	Giardia killer inconclusive
COc1ccc(-c2nc3ccc(NC(C)=O)cc3c(=O)n2Cc2cccc(Cl)c2)cc1COc1ccc(NC(C)=O)cc1	none (no result: D3 antag, B2AR arrestin, DRD3 agonist)
COc1cccc(-n2nnnc2S(C)(=O)=O)c1	D3 antag -77
COc1cccc(NC(=O)Nc2nc(-c3ccc(OC)c(OC)c3)cs2)c1	DRD3 agonist 49
CN1C(=CC=C2C=C(I)C(=O)C(I)=C2)C(C)(C)c2ccccc21	none
Cc1cccc(NC(=S)NNC(=O)c2ccc3c(c2)OCO3)c1	D3 antag -59.1, Giardia killer inconclusive
CCN1CCN(c2sc(S(C)(=O)=O)nc2S(=O)(=O)c2ccc(C)cc2)CC1	none
O=C(Nc1ncc([N+](=O)[O-])s1)c1cccc([N+](=O)[O-])c1	Giardia killer -93
COc1ccc(N(CC(C)C)S(=O)(=O)c2nnc(NC(=O)c3ccco3)s2)cc1	D3 antag -91
O=C(c1ccc(Cl)cc1)C1CCN(Cc2ccccc2)CC1	D3 antag -113.9, Giardia killer inconclusive
COCCCNC(=O)c1ccc2c3c(onc13)-c1ccccc1C2=O	D3 antag inconclusive
Cc1ccc2c(c1)C(=O)C(=O)N2Cc1ccc(F)cc1	D3 antag inconclusive
Cc1cccc(NS(=O)(=O)c2cccc(C(=O)NCC(C)(C)N3CCOCC3)c2)c1	D3 antag -81
COc1cc(CC(=O)OCC(=O)Nc2sccc2C(N)=O)cc(OC)c1OC	DRD3 agonist 32
Cc1onc(-c2ccccc2)c1C(=O)NC(=S)Nc1sc2c(c1C#N)CCCC2	none
Cc1ccc2c(c1)c(C1=c3ccccc3=NC1=O)c(O)n2C	D3 antag -80.1
CC(C)c1ccc(S(=O)(=O)c2cnc(=S)[nH]c2N)cc1	D3 antag -59.3
COc1ccc(N2CCN(C(=O)C(C)n3nc(C)c4sc5ccccc5c4c3=O)CC2)cc1 (stereo unspecified)	none (no result: D3 antag, B2AR arrestin, Giardia killer)
CC(C)(C)S(=O)N1Cc2cc(C(=O)N3CCOCC3)nc(-c3cccc(Br)c3)c2[C@H]1CCO (stereo partly specified)	none (no result: B2AR arrestin, Giardia killer)
COC(=O)c1cccc(S(=O)(=O)N2CCN(c3nc4ccccc4s3)CC2)c1	D3 antag -68.1
COC(c1ccccc1)(c1ccccc1)[C@H](Oc1nc(C)cc(C)n1)C(=O)O	none (no result: D3 antag, B2AR arrestin, Giardia killer)
CCOC(=O)CC(=O)CSc1nc2ccsc2c(=O)n1Cc1ccccc1	none (no result: D3 antag, B2AR arrestin, Giardia killer)
